Inconclusive results are not listed. Activity calls are given as the source filed them. The calls were made as follows: active = hit-call score of the fitted dose curve at least 0.9, where 1 is the maximum; inconclusive = response in the unintended direction; inactive = score below 0.9.
Experiment: ATG_M_19_TRANS: Attagene TRANS-FACTORIAL HepG2 Assay for M19 Transcription Factor (Internal Marker) (AID 2282974)
Conditions: HepG2 Attagene TRANS-FACTORIAL M19 internal marker reporter
Description: ATG_TRANS is a cell-based, multiplexed-readout assay that uses HepG2, a human liver cell line, with measurements taken at 24 hours after chemical dosing in a 24-well plate.ATG_M_19_TRANS is one of 30 assay component(s) measured or calculated from the ATG_TRANS assay. It is designed to make measurements of mRNA induction, a form of inducible reporter, as detected with fluorescence intensity signals by Reverse transcription polymerase chain reaction (RT-PCR) and Capillary electrophoresis technology.Data from the assay component ATG_M_19_TRANS was analyzed into 1 assay endpoint. This assay endpoint, ATG_M_19_TRANS, was analyzed in the positive analysis fitting direction relative to DMSO as the negative control and baseline of activity. Using a type of inducible reporter, measures of mRNA for gain-of-signal activity can be used to understand the background control at the transcription factor-level as they relate to the gene . Furthermore, this assay endpoint can be referred to as a secondary readout, because this assay has produced multiple assay endpoints where this one serves a background control function. To generalize the intended target to other relatable targets, this assay endpoint is annotated to the background measurement intended target family, where the subfamily is internal marker.
Human liver HepG2 cells are transiently transfected with multiple reporter transcription units (MRTUs) in 6-well plates using FuGene 6 reagent (Roche; 3 ml FuGene/1 mg DNA). The MRTU constructs are regulated by a cis-regulating element (promoter). […] A major difference between the CIS and TRANS system is that in CIS activities of endogenous TFs are measured, whereas the TRANS assay evaluates changes in activities of exogenous, chimeric NR-Gal4 proteins. […] At the end of 24 hour incubation, total RNA was isolated using TriZol reagent (Invitrogen). The isolated RNA is then reverse-transcribed using oligo(dT) primer and Mo-MLV reverse transcriptase (Invitrogen) with DNAse I (Ambion) treatment for 30 min. The one-tenth of the produced cDNA was amplified by PCR using Taq DNA polymerase (Invitrogen) and two reporter sequence-specific primers. The PCR products were fluorescently labeled by primer extension with 6-arboxyfluorescein (6-FAM) 5'-labeled reporter sequence-specific primer (2 min at 95 C, 20 s at 68 C and 10 min at 72 C) and these products were digested with 5U of HpaI (New England Biolabs) for 2h at 37 C. The fragments were purified using Qiaquick PCR columns (Qiagen), analyzed on an ABI 3130xL genetic analyzer (Applied Biosystems) with peak positions identified by using a set of X-rhodamine (ROX)-labeled MapMarker1000 molecular weight standards (BioVentures). The raw capillary electrophoresis data was processed using Attagraph software (Attagene).

Which outcome does the source give for `CCCCCC(=O)O[C@]1(C(C)=O)CC[C@H]2[C@@H]3CCC4=CC(=O)CC[C@]4(C)[C@H]3CC[C@@]21C` here?
Its outcome is “inactive”.

With `C=C(C)CCCC(C)CCO` (stereo not given) as the molecule, how does the outcome read?
Its outcome is “inactive”.

With `O=C(O)C1=NN(c2ccc(S(=O)(=O)O)cc2)C(=O)C1` as the molecule, how does the outcome read?
Its outcome is “inactive”.

With `C1COCO1` as the molecule, how does the outcome read?
The outcome was “inactive”.

For `CC(=O)c1ccc(C)cc1`, which outcome is on record?
The outcome was “inactive”.

Which outcome does the source give for `CCC(C)COC(=O)CC(C)C` (stereo not given) here?
The outcome was “inactive”.

For `CCCCN(CCCC)CCCCCCN(CCCC)CCCC`, which outcome is on record?
The outcome was “inactive”.

Which outcome does the source give for `C=CC(O)CCCCC` (stereo not given) here?
The outcome was “inactive”.

With `CC/C=C\C#N` as the molecule, how does the outcome read?
The outcome was “inactive”.

For `CCCCCCCCOC(C)=O`, which outcome is on record?
Its outcome is “inactive”.

With `CCOC(=O)C(=O)OCC` as the molecule, how does the outcome read?
The outcome was “inactive”.

Which outcome does the source give for `CCCCOCC(C)OCC(C)O` (stereo not given) here?
Its outcome is “inactive”.

With `O=C(O)c1cccc(Cl)n1` as the molecule, how does the outcome read?
The outcome was “inactive”.

Which outcome does the source give for `CC(O)COCC(C)O` (stereo not given) here?
The outcome was “inactive”.

With `OC[C@H]1O[C@@H](O[C@H]2[C@H](O)[C@@H](O)[C@H](O)O[C@@H]2CO)[C@H](O)[C@@H](O)[C@H]1O` as the molecule, how does the outcome read?
The outcome was “inactive”.

Which outcome does the source give for `C=CC(=O)OCCCCCC` here?
Its outcome is “inactive”.

For `NC(N)=NC(N)=NCCc1ccccc1`, which outcome is on record?
The outcome was “inactive”.

Which outcome does the source give for `CC/C=C\CCOC(=O)C(C)C` here?
The outcome was “inactive”.

Which outcome does the source give for `NCCN1CCNCC1` here?
Its outcome is “inactive”.

For `CNC(=C[N+](=O)[O-])NCCSCc1ccc(CN(C)C)o1`, which outcome is on record?
Its outcome is “inactive”.

For `CCC(=O)OC/C=C(\C)CCC=C(C)C`, which outcome is on record?
Its outcome is “inactive”.

For `CC(C)CCCC(C)(C)O`, which outcome is on record?
Its outcome is “inactive”.

Which outcome does the source give for `CC(CO)c1ccccc1` (stereo not given) here?
The outcome was “inactive”.

Which outcome does the source give for `CC1=CCC(C(C)C)=CC1` here?
The outcome was “inactive”.

For `OCC=Cc1ccccc1`, which outcome is on record?
Its outcome is “inactive”.

Which outcome does the source give for `CCCO[Si](OCCC)(OCCC)OCCC` here?
Its outcome is “inactive”.

With `CC1=CC(O)CC(C)(C)C1` (stereo not given) as the molecule, how does the outcome read?
The outcome was “inactive”.

Which outcome does the source give for `CCCCCC#CC(=O)OC` here?
The outcome was “inactive”.

For `CCC(C)(C)C1CCC(OC)CC1` (stereo not given), which outcome is on record?
The outcome was “inactive”.

Which outcome does the source give for `CCC(C)(CCCC(C)C)OC(C)=O` (stereo not given) here?
Its outcome is “inactive”.

For `COc1ccc(N)c(C)c1`, which outcome is on record?
The outcome was “inactive”.

With `CCCc1ccc(O)cc1` as the molecule, how does the outcome read?
Its outcome is “inactive”.

For `CC(C)(CO)CO`, which outcome is on record?
Its outcome is “inactive”.

Which outcome does the source give for `O=C1OCc2ccccc21` here?
Its outcome is “inactive”.

Which outcome does the source give for `CCCCCc1cccc(=O)o1` here?
The outcome was “inactive”.

Which outcome does the source give for `CC(=O)OC(C)(C)C1CC=C(C)CC1` (stereo not given) here?
Its outcome is “inactive”.

For `O=S1(=O)CC=CC1`, which outcome is on record?
Its outcome is “inactive”.

For `CC(=O)OC(C)(C)C`, which outcome is on record?
Its outcome is “inactive”.

Which outcome does the source give for `CCC(=O)OC(C)(C)C1CC=C(C)CC1` (stereo not given) here?
Its outcome is “inactive”.

For `NC(=O)c1cccnc1`, which outcome is on record?
Its outcome is “inactive”.

Reference: PubChem BioAssay (EPA / NIEHS)
